Experimental data reported in PubChem BioAssay (EPA / NIEHS).
Calls of active or inactive are those of the source. Rule for the calls: active = hit-call score of the fitted dose curve at least 0.9, where 1 is the maximum; inactive = score below 0.9.

Experiment: ATG_M_61_CIS: Attagene CIS-FACTORIAL HepG2 Assay for M61 Transcription Factor (Internal Marker) (AID 2282937)
Conditions: HepG2 Attagene CIS-FACTORIAL M61 internal marker reporter; actives raise or lower the signal
Outline: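 Readout is reporter mRNA by RT-PCR, fluorescent primer extension and capillary electrophoresis, with gain or loss fitted relative to DMSO. Transfected HepG2 cells carrying endogenous-TF-driven cis reporters were exposed to chemicals for 24 hours.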

Structure (SMILES)	outcome
Cc1ccc(C(=O)O)o1	inactive
CC(C#N)(CCC(=O)O)N=NC(C)(C#N)CCC(=O)O (centres undefined)	inactive
O=C(Cl)c1cccc(C(=O)Cl)c1	inactive
C=CC(=O)OCCn1c(=O)n(CCOC(=O)C=C)c(=O)n(CCOC(=O)C=C)c1=O	inactive
N#Cc1ccc(CC(=NNC(=O)Nc2ccc(OC(F)(F)F)cc2)c2cccc(C(F)(F)F)c2)cc1	inactive
CCCC/C=C\CCCCCCCCCC=O	inactive
CC1(C)CCC(C)(C)c2cc(C(=O)Nc3ccc(C(=O)O)cc3)ccc21	inactive
O=c1oc(=O)c2cc3c(=O)oc(=O)c3cc12	inactive
CCCCCCCCCCCCSC	inactive
CCN(CC)CCOC(=O)c1ccc(N)cc1	inactive
NC(=O)c1ccccc1Cl	inactive
CCc1c(C)cc(N)c(CC)c1N	inactive
C=C(C)C1CCC(C)CC1O (centres undefined)	inactive
CCOc1ccccc1OCC	inactive
CC1CCC(C(C)CS)CC1S (centres undefined)	inactive
CN(C)CCCN	inactive
C=C(C)[C@@H]1CC[C@@H](C)C[C@@H]1O	inactive
O=S(=O)(O)NC1CCCCC1	inactive
CC1=CC(=O)NS(=O)(=O)O1	inactive

Structure (SMILES)	outcome
CC(C)CCCCCCCOC(=O)c1ccc(C(=O)OCCCCCCCC(C)C)c(C(=O)OCCCCCCCC(C)C)c1	inactive
C/C=C(\C)C(=O)OCc1ccccc1	inactive
CC(C)C[C@H]1C(=O)N2CCC[C@H]2[C@]2(O)O[C@](NC(=O)[C@@H]3C=C4c5cccc6[nH]c(Br)c(c56)C[C@H]4N(C)C3)(C(C)C)C(=O)N12	inactive
COC(=O)c1ccc(C)cc1	inactive
C=C(C)[C@@H]1CCC2=CC(=O)C[C@@H](C)[C@]2(C)C1	inactive
CC1(C)[C@H]2CC[C@]1(C)[C@H](O)C2	inactive
CC(=O)OCCOC(C)=O	inactive
CCCCC(CC)COCCC#N (centres undefined)	inactive
CCCCCCCCC	inactive
CC1CCC2CC1C2(C)C (centres undefined)	inactive
CC(C)(N)CO	inactive
CCCCC(CC)COC(=O)/C=C\C(=O)OCC(CC)CCCC (centres undefined)	inactive
Nc1cccc(S(=O)(=O)c2cccc(N)c2)c1	inactive
O=c1[nH]nnc2ccccc12	inactive
C=C(C)C(=O)OCc1ccccc1	inactive
CCCCCCCCC=O	inactive
Cc1ccc(C(C)C)cc1O	inactive
C=CCOC(=O)CCC1CCCCC1	inactive
Cc1cccc(Nc2ccccc2C(=O)O)c1C	inactive

Experiment: ATG_EGR_CIS: Attagene CIS-FACTORIAL HepG2 Assay for human Early Growth Response 1 (EGR1) (AID 2282938)
Conditions: HepG2 Attagene CIS-FACTORIAL EGR reporter mRNA; actives raise or lower the signal
Outline: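 After 24 h compound exposure, RNA from reporter-transfected HepG2 cells was reverse-transcribed, PCR-amplified, fluorescently labelled and resolved by capillary electrophoresis. EGR1 reporter transcript changes, up or down, were fitted against DMSO, reflecting endogenous transcription-factor activity.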

Structure (SMILES)	outcome	AC50
Cc1ccc(C(=O)O)o1	inactive	
CC(C#N)(CCC(=O)O)N=NC(C)(C#N)CCC(=O)O (centres undefined)	inactive	
O=C(Cl)c1cccc(C(=O)Cl)c1	inactive	
C=CC(=O)OCCn1c(=O)n(CCOC(=O)C=C)c(=O)n(CCOC(=O)C=C)c1=O		11.2 µM (active)
N#Cc1ccc(CC(=NNC(=O)Nc2ccc(OC(F)(F)F)cc2)c2cccc(C(F)(F)F)c2)cc1	inactive	
CCCC/C=C\CCCCCCCCCC=O	inactive	
CC1(C)CCC(C)(C)c2cc(C(=O)Nc3ccc(C(=O)O)cc3)ccc21		63 µM (active)
O=c1oc(=O)c2cc3c(=O)oc(=O)c3cc12	inactive	
CCCCCCCCCCCCSC	inactive	
CCN(CC)CCOC(=O)c1ccc(N)cc1	inactive	
NC(=O)c1ccccc1Cl		67.2 µM (active)
CCc1c(C)cc(N)c(CC)c1N	inactive	
C=C(C)C1CCC(C)CC1O (centres undefined)	inactive	
CCOc1ccccc1OCC	inactive	
CC1CCC(C(C)CS)CC1S (centres undefined)	inactive	
CN(C)CCCN	inactive	
C=C(C)[C@@H]1CC[C@@H](C)C[C@@H]1O	inactive	
O=S(=O)(O)NC1CCCCC1	inactive	
CC1=CC(=O)NS(=O)(=O)O1	inactive	

Structure (SMILES)	outcome	AC50
CC(C)CCCCCCCOC(=O)c1ccc(C(=O)OCCCCCCCC(C)C)c(C(=O)OCCCCCCCC(C)C)c1	inactive	
C/C=C(\C)C(=O)OCc1ccccc1	inactive	
CC(C)C[C@H]1C(=O)N2CCC[C@H]2[C@]2(O)O[C@](NC(=O)[C@@H]3C=C4c5cccc6[nH]c(Br)c(c56)C[C@H]4N(C)C3)(C(C)C)C(=O)N12		1.65 µM (active)
COC(=O)c1ccc(C)cc1	inactive	
C=C(C)[C@@H]1CCC2=CC(=O)C[C@@H](C)[C@]2(C)C1	inactive	
CC1(C)[C@H]2CC[C@]1(C)[C@H](O)C2	inactive	
CC(=O)OCCOC(C)=O	inactive	
CCCCC(CC)COCCC#N (centres undefined)	inactive	
CCCCCCCCC	inactive	
CC1CCC2CC1C2(C)C (centres undefined)	inactive	
CC(C)(N)CO	inactive	
CCCCC(CC)COC(=O)/C=C\C(=O)OCC(CC)CCCC (centres undefined)	inactive	
Nc1cccc(S(=O)(=O)c2cccc(N)c2)c1	inactive	
O=c1[nH]nnc2ccccc12	inactive	
C=C(C)C(=O)OCc1ccccc1	inactive	
CCCCCCCCC=O	inactive	
Cc1ccc(C(C)C)cc1O	inactive	
C=CCOC(=O)CCC1CCCCC1	inactive	
Cc1cccc(Nc2ccccc2C(=O)O)c1C	inactive	

Experiment: ATG_M_19_CIS: Attagene CIS-FACTORIAL HepG2 Assay for M19 Transcription Factor (Internal Marker) (AID 2282939)
Conditions: HepG2 Attagene CIS-FACTORIAL M19 internal marker reporter; actives raise or lower the signal
Outline: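 Following a 24 h exposure, RNA from transfected HepG2 cells was reverse-transcribed, PCR-amplified with reporter-specific primers, end-labelled with 6-FAM and HpaI-digested before capillary separation. Values represent gain or loss versus DMSO.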

Structure (SMILES)	outcome
Cc1ccc(C(=O)O)o1	inactive
CC(C#N)(CCC(=O)O)N=NC(C)(C#N)CCC(=O)O (centres undefined)	inactive
O=C(Cl)c1cccc(C(=O)Cl)c1	inactive
C=CC(=O)OCCn1c(=O)n(CCOC(=O)C=C)c(=O)n(CCOC(=O)C=C)c1=O	inactive
N#Cc1ccc(CC(=NNC(=O)Nc2ccc(OC(F)(F)F)cc2)c2cccc(C(F)(F)F)c2)cc1	inactive
CCCC/C=C\CCCCCCCCCC=O	inactive
CC1(C)CCC(C)(C)c2cc(C(=O)Nc3ccc(C(=O)O)cc3)ccc21	inactive
O=c1oc(=O)c2cc3c(=O)oc(=O)c3cc12	inactive
CCCCCCCCCCCCSC	inactive
CCN(CC)CCOC(=O)c1ccc(N)cc1	inactive
NC(=O)c1ccccc1Cl	inactive
CCc1c(C)cc(N)c(CC)c1N	inactive
C=C(C)C1CCC(C)CC1O (centres undefined)	inactive
CCOc1ccccc1OCC	inactive
CC1CCC(C(C)CS)CC1S (centres undefined)	inactive
CN(C)CCCN	inactive
C=C(C)[C@@H]1CC[C@@H](C)C[C@@H]1O	inactive
O=S(=O)(O)NC1CCCCC1	inactive
CC1=CC(=O)NS(=O)(=O)O1	inactive

Structure (SMILES)	outcome
CC(C)CCCCCCCOC(=O)c1ccc(C(=O)OCCCCCCCC(C)C)c(C(=O)OCCCCCCCC(C)C)c1	inactive
C/C=C(\C)C(=O)OCc1ccccc1	inactive
CC(C)C[C@H]1C(=O)N2CCC[C@H]2[C@]2(O)O[C@](NC(=O)[C@@H]3C=C4c5cccc6[nH]c(Br)c(c56)C[C@H]4N(C)C3)(C(C)C)C(=O)N12	inactive
COC(=O)c1ccc(C)cc1	inactive
C=C(C)[C@@H]1CCC2=CC(=O)C[C@@H](C)[C@]2(C)C1	inactive
CC1(C)[C@H]2CC[C@]1(C)[C@H](O)C2	inactive
CC(=O)OCCOC(C)=O	inactive
CCCCC(CC)COCCC#N (centres undefined)	inactive
CCCCCCCCC	inactive
CC1CCC2CC1C2(C)C (centres undefined)	inactive
CC(C)(N)CO	inactive
CCCCC(CC)COC(=O)/C=C\C(=O)OCC(CC)CCCC (centres undefined)	inactive
Nc1cccc(S(=O)(=O)c2cccc(N)c2)c1	inactive
O=c1[nH]nnc2ccccc12	inactive
C=C(C)C(=O)OCc1ccccc1	inactive
CCCCCCCCC=O	inactive
Cc1ccc(C(C)C)cc1O	inactive
C=CCOC(=O)CCC1CCCCC1	inactive
Cc1cccc(Nc2ccccc2C(=O)O)c1C	inactive
